The source of these data is PubChem BioAssay AID1851 (National Center for Advancing Translational Sciences (NCATS), 2009).

Each structure is given as a SMILES string. The campaign covered roughly 16,000 compounds. About 4,000 (25%) were called active. Another 26% or so got no clear call; they are omitted. Calls follow the shape of the dose curve; as a rule, active = well fitted curve in the direction sought with a large enough effect; inconclusive = small, poorly fitted or top-dose-only effect, or effect the other way; inactive = no such curve, though single readings can be large or run the other way. The list is a sample of the results. Peptide text beside a SMILES is read from it. * marks the point of attachment. Cbz = O=C(OCc1ccccc1)*
% is scaled to controls: 0 for no effect and ±100 for the full control effect.

This experiment deals with Cytochrome P450 2C9 (Homo sapiens) (UniProt P11712). In words: Cytochrome panel assay with activity outcomes. The note with it: recombinant CYP, pro-luciferin dealkylation, luminescence, p450-cyp2c9; series mostly up to 57.1 µM; activity, negative = inhibition: at the top concentration.
Sequence of Cytochrome P450 2C9 (Homo sapiens) (P11712 whole entry, looked up): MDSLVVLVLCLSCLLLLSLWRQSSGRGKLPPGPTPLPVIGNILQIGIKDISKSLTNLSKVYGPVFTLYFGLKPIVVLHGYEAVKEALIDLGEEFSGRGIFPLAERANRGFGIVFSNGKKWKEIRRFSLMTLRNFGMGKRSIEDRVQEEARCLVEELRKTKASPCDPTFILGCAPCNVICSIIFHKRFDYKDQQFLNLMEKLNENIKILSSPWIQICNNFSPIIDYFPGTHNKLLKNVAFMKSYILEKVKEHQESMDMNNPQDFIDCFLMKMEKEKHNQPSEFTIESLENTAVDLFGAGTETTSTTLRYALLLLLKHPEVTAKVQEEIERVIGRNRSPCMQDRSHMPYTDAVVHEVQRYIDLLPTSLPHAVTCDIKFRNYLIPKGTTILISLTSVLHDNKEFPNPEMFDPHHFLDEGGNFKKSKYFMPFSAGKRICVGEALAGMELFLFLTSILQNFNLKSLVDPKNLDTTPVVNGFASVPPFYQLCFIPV
`Cc1ccc(NC(=O)CCc2ccc(S(=O)(=O)NC3CCCCC3)cc2)cc1`: the half-maximal activity concentration (AC50) was 3.98 µM (active).

`CCC1(O)c2ccccc2-c2ncccc21` (configuration not stated): the “activity, negative = inhibition” value is -25.6% (inactive).

In the case of `C[N+](C)(C)CCCCCCCCCC[N+](C)(C)C`, the “activity, negative = inhibition” value was -0.917% [at 25.6 µM] (inactive).

Regarding `CS(=O)(=O)Nc1cccc(-c2ccc3ncnc(Nc4ccc(F)cc4)c3c2)c1`, the activity, negative = inhibition was -7.12% [at 2.29 µM] (inactive).

Turning to `COc1ccc(Cc2nnc(NC(=O)c3ccco3)s2)cc1`, the AC50 is 2.82 µM (active).

`COc1ccccc1CNC(=O)CSc1nc2nc(C)cc(C)n2n1`: the “activity, negative = inhibition” value was 43.7% (inactive).

Consider `COC(=O)C(CC(C)C)NC(=O)C(N)Cc1ccccc1` (stereo not drawn) (H-Phe-Leu-OMe; configuration not given here), for which the “activity, negative = inhibition” value was 12.9% (inactive).

Take `Cc1oc(-c2cccs2)[n+]([O-])c1C`: the “activity, negative = inhibition” value was -17.3% (inactive).

In the case of `Cc1cccc(OCC(=O)N2CCC(N3CCCCCC3)CC2)c1`, the AC50 result is “inactive”.

Turning to `CO[C@]1(C2=NCCN2)COc2ccccc2O1`, the “activity, negative = inhibition” value was 17.2% (inactive).

As for `COc1cccc(Nc2ncc3nc(-c4ccc(Cl)cc4)c(=O)n(CCC#N)c3n2)c1`, the “activity, negative = inhibition” value is 3.96% (inactive).

Turning to `O=C(Nc1cccc2cccnc12)[C@@H]1[C@@H](C(=O)O)[C@H]2CC[C@@H]1O2`, the activity, negative = inhibition is 7.28% [at 11.4 µM] (inactive).

In the case of `CC(=O)c1cccc(NS(=O)(=O)c2ccc(N/C=C\C(=O)c3ccc(F)cc3)cc2)c1`, the AC50 is 2.82 µM (active).

`C[C@@H](N)C(=O)O`: the “activity, negative = inhibition” value was -3.47% (inactive).

As to `O=C(c1cc(C(F)(F)F)cc(C(F)(F)F)c1)N1CCC[C@@]2(CCN(Cc3nccs3)C2)C1`, the “activity, negative = inhibition” value is -1.58% (inactive).

`COC(=O)CCC(NC(=O)OCc1ccccc1)C(=O)NC(CC(C)C)C(=O)OC` (configuration not stated) (Cbz-Glu(OMe)-Leu-OMe; configuration not given here): the AC50 is 0.355 µM (active).

As to `COCCn1c(=O)c(CCc2ccccc2)nc2cnc(Oc3cccc(Cl)c3)nc21`, the AC50 is 1 µM (active).

With `CCOc1ccccc1Nc1nc(-c2sc(NC(=O)c3ccccc3)nc2C)cs1`, the AC50 is 2.51 µM (active).

On to `C=CC(C)(C)c1[nH]c2ccccc2c1C1=C(O)C(=O)C(c2c[nH]c3c(CC=C(C)C)cccc23)=C(O)C1=O`, for which the concentration at half-maximal activity (AC50) was 7.94 µM (active).

On to `Cn1c2c(c(=O)n(C)c1=O)[C@@H]1c3c(ccc4ccccc34)OC[C@@H]1CO2`, for which the AC50 was 12.6 µM (active).

For the compound `CN(C)C(=O)c1ccc(-c2cncnc2Nc2ccccc2)cc1`, the activity, negative = inhibition is -3.51% [at 2.29 µM] (inactive).

On to `Cc1ccc(S(=O)(=O)N[C@H]2COC(=O)C/C=C\[C@H](C)[C@@H](NS(=O)(=O)c3ccc(C)cc3)COC(=O)C/C=C\[C@@H]2C)cc1`, for which the “activity, negative = inhibition” value was -6.21% [at 11.4 µM] (inactive).

Turning to `Cn1c(=O)c(-c2ccc(F)cc2)nc2cncnc21`, the “activity, negative = inhibition” value was 7.67% (inactive).

On to `O=C1c2ccccc2C(=O)N1CC(=O)N1c2ccccc2CCc2ccccc21`, for which the AC50 was 3.55 µM (active).

`Cc1cc(C)cc(-n2c(O)c(C=NC3CCS(=O)(=O)C3)c3ccccc3c2=O)c1` (configuration not stated): the half-maximal activity concentration (AC50) was 4.47 µM (active).

For `CC1CCC(=NNC(=O)Cc2ccccc2)CC1` (configuration not stated), the “activity, negative = inhibition” value is -15.6% (inactive).

For `Cc1cc(C)n(CCCNCC(O)c2ccccc2)n1` (configuration not stated), the “activity, negative = inhibition” value was -11.4% (inactive).

As to `Cn1cccc1C(=O)N1CCC[C@@]2(CCN(c3ccncc3)C2)C1`, the “activity, negative = inhibition” value was -3.72% (inactive).

As for `N#Cc1ccc(CN2CC3(CCN(C(=O)c4cc(C(F)(F)F)cc(C(F)(F)F)c4)CC3)C2)cc1`, the “activity, negative = inhibition” value was -15.8% (inactive).

Regarding `CC(C)=NOC[C@@H](O)COCc1ccco1`, the activity, negative = inhibition is 0.0785% [at 11.4 µM] (inactive).

Consider `CC(=O)N1CCC[C@@]2(CCN(Cc3ccccc3)C2)C1`, for which the “activity, negative = inhibition” value was 16.9% (inactive).

`O=C(COc1ccc(-c2ccccc2)cc1)N/N=C/c1ccccc1Br`: the half-maximal activity concentration (AC50) was 4.47 µM (active).

Turning to `Cc1cnc(CNc2ncncc2-c2ccccc2C)cn1`, the activity, negative = inhibition is 3.37% [at 2.29 µM] (inactive).

Take `O=C(/C=C/c1ccc(Br)cc1)NC1CCCCCC1`: the “activity, negative = inhibition” value was 10.2% (inactive).

As to `CC(=O)n1c(COS(C)(=O)=O)nc2ccccc21`, the “activity, negative = inhibition” value is -7.23% [at 11.4 µM] (inactive).

Regarding `CCOc1ccccc1NC(=O)CCC(=O)O`, the “activity, negative = inhibition” value is 2.66% (inactive).

On to `CN1CCN(c2ncnc3ccc(-c4cccc(C#N)c4)cc23)CC1`, for which the “activity, negative = inhibition” value was 10.4% [at 2.29 µM] (inactive).

Consider `O=C(NC1CCCCC1)C(c1cccs1)N(C(=O)C(F)(F)F)c1ccccc1` (configuration not stated), for which the AC50 is 1.58 µM (active).

As for `COc1ccc(CCNC(=O)c2ccc3c(=O)n(Cc4ccco4)c(=S)[nH]c3c2)cc1OC`, the AC50 was 4.47 µM (active).

As for `Clc1ccccc1-c1cc(NCc2cccnc2)ncn1`, the activity, negative = inhibition was -1% [at 2.29 µM] (inactive).

In the case of `CCOC(=O)c1c(-c2ccccc2)nc2c(C)cccn12`, the concentration at half-maximal activity (AC50) was 11.2 µM (active).

With `Cc1cc(NC(=O)CSc2nnc(-c3ccccc3)n2Cc2ccco2)no1`, the half-maximal activity concentration (AC50) was 10 µM (active).

As for `Nc1ccn([C@@H]2O[C@H](COC(=O)C34CC5CC(CC(C5)C3)C4)[C@@H](O)[C@@H]2O)c(=O)n1`, the activity, negative = inhibition is -0.936% [at 11.4 µM] (inactive).

For `ClC(=Nc1cccc2ccccc12)N(c1ccccc1)c1ccccc1`, the AC50 is 3.16 µM (active).

For the compound `COc1ccc(CNc2ccnc(-c3ccccc3CN(C)C)n2)c(OC)c1`, the activity, negative = inhibition is 10.2% [at 2.29 µM] (inactive).

As to `O=C(N/N=C/c1cccc(OCc2ccccc2)c1)c1cccs1`, the half-maximal activity concentration (AC50) was 2.51 µM (active).

For the compound `Clc1ccc(Sc2cc(N3CCOCC3)nc(-c3ccccc3)n2)cc1`, the concentration at half-maximal activity (AC50) was 10 µM (active).
